Experimental data: ChEMBL document CHEMBL1961873, “Compounds: GSK PKIS; Assays: Nanosyn kinase panel” (2012)
Values joined by “and” are separate entries in the source; they are usually repeats but may differ in a detail not shown here. Equal entries are not always repeated.

Tests used:
[1] = target: Mast/stem cell growth factor receptor Kit (Homo sapiens) (UniProt P10721); conditions: at 1 µM
[2] = tested on: Mast/stem cell growth factor receptor Kit (Homo sapiens), P10721 [D816V]; conditions: at 0.1 µM
[3] = tested on: Mast/stem cell growth factor receptor Kit (Homo sapiens), P10721 [D816V]; conditions: at 1 µM
[4] = tested on: Mast/stem cell growth factor receptor Kit (Homo sapiens), P10721 [T670I]; conditions: at 0.1 µM
[5] = tested on: Mast/stem cell growth factor receptor Kit (Homo sapiens), P10721 [T670I]; conditions: at 1 µM
[6] = tested on: Mast/stem cell growth factor receptor Kit (Homo sapiens), P10721 [V560G]; conditions: at 0.1 µM
[7] = tested on: Mast/stem cell growth factor receptor Kit (Homo sapiens), P10721 [V560G]; conditions: at 1 µM
[8] = target: Tyrosine-protein kinase Lck (Homo sapiens) (UniProt P06239); conditions: at 0.1 µM
[9] = target: Tyrosine-protein kinase Lck (Homo sapiens) (UniProt P06239); conditions: at 1 µM
[10] = target: Leukocyte tyrosine kinase receptor (Homo sapiens) (UniProt P29376); conditions: at 0.1 µM
Chain of Leukocyte tyrosine kinase receptor (Homo sapiens) (P29376 whole entry): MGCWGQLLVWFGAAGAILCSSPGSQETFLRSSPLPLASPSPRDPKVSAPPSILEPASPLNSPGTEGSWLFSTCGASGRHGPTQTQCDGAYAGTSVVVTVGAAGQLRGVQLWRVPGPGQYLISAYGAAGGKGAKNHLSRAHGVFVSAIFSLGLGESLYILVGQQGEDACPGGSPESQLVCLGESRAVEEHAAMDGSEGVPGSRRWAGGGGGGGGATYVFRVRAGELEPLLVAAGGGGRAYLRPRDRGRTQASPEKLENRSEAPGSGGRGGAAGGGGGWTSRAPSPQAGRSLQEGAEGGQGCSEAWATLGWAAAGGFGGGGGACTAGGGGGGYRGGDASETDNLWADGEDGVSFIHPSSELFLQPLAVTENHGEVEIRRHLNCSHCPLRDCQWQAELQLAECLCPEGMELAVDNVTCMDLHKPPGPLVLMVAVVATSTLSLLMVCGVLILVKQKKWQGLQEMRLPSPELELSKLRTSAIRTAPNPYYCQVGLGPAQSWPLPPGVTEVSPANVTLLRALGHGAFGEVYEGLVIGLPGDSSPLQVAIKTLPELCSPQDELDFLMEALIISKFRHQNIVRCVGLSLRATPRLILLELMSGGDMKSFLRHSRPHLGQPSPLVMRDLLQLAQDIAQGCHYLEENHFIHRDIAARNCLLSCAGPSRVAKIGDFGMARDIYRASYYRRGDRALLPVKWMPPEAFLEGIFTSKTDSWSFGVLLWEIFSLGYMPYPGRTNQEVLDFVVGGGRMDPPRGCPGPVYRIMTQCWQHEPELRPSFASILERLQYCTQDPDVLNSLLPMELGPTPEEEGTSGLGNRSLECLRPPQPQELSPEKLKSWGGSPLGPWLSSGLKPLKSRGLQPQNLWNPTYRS

Chain of Mast/stem cell growth factor receptor Kit (Homo sapiens) (P10721 whole entry): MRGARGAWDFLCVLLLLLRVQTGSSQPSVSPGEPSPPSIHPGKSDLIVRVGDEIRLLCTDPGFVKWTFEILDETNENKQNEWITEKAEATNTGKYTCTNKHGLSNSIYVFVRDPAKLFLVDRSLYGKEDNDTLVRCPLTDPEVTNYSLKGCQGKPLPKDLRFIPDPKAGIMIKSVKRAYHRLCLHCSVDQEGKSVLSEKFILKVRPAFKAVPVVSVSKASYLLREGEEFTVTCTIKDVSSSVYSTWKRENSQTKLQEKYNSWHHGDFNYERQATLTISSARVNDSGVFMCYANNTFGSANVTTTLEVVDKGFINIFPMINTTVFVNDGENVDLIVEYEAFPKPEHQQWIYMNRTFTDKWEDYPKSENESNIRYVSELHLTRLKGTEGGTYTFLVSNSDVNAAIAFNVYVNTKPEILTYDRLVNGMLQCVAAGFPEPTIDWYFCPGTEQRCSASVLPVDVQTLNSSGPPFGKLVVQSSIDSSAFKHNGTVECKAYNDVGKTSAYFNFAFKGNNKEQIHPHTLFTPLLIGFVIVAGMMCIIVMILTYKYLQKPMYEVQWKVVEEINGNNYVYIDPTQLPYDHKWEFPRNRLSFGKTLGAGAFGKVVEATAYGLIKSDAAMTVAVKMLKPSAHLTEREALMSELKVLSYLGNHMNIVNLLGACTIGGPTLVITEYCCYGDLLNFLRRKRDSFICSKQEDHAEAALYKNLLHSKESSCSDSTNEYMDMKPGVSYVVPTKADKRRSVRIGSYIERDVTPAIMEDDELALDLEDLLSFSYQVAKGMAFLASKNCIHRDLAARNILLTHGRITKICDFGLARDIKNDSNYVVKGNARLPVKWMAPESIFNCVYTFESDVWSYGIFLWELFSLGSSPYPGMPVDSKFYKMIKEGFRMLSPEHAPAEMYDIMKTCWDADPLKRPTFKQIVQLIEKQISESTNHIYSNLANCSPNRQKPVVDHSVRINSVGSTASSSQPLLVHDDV
Chain of Mast/stem cell growth factor receptor Kit (Homo sapiens), P10721 [V560G] (P10721 whole entry V560G): as the sequence (P10721 whole entry) above, with V560G counted along it
Chain of Tyrosine-protein kinase Lck (Homo sapiens) (P06239 2-509 limits assumed): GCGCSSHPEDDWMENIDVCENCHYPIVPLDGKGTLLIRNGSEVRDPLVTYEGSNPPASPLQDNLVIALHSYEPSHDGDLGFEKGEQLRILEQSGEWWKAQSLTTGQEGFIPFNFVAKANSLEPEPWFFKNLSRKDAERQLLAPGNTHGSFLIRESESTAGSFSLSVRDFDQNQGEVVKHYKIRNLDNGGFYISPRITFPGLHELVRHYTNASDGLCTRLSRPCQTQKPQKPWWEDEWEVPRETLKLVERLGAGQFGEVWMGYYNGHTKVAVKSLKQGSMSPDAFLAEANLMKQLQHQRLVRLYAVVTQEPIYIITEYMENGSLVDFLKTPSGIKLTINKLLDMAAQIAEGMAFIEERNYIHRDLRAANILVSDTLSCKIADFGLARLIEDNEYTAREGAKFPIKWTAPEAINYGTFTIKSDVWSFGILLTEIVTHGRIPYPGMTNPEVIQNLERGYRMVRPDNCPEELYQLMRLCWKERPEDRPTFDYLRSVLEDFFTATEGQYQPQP
Chain of Mast/stem cell growth factor receptor Kit (Homo sapiens), P10721 [T670I] (P10721 whole entry T670I): as the sequence (P10721 whole entry) above, with T670I counted along it
Chain of Mast/stem cell growth factor receptor Kit (Homo sapiens), P10721 [D816V] (P10721 whole entry D816V): as the sequence (P10721 whole entry) above, with D816V counted along it

| SMILES | inhibition [1] | inhibition [2] | inhibition [3] | inhibition [4] | inhibition [5] | inhibition [6] | inhibition [7] | inhibition [8] | inhibition [9] | inhibition [10] |
| --- | --- | --- | --- | --- | --- | --- | --- | --- | --- | --- |
| CC1=C(C(=O)Nc2ccc3[nH]nc(C)c3c2)C(c2ccc(C(F)(F)F)cc2)CC(=O)N1 (stereo not given) | 2.22% | 5.34% | 1.99% | -0.21% | 1.75% | 0.71% | -0.03% | 5.93% | 18.8% | 1.5% |
| Cc1cc(O)cc(C)c1/C=C/c1cncc(C(N)=O)c1 | 66.6% | 3.61% | 2.03% | 2.25% | 1.74% | 2.69% | 22.9% | 8.78% | 44.1% | 2.14% |
| CS(=O)(=O)Nc1ccc(-c2cc(-c3ccccc3)cc(C(N)=O)c2N)cc1 | 21% | -0.43% | -0.86% | -1.07% | 4.26% | -0.45% | -2.55% | 1.3% | 2.43% | 2.46% |
| Cc1cc(O)cc(C)c1/C=C/c1cncc(C(=O)OC(C)(C)C)c1 | 85.7% | 1.84% | -1.16% | 4.32% | 2.87% | 2.94% | 18.4% | 4.23% | 26.8% | 2.71% |
| COc1ccc(-c2nn3ncccc3c2-c2ccnc(Nc3ccc(F)c(F)c3)n2)cc1 | 28.2% | 6.57% | 5.39% | 3.81% | 11.5% | -0.18% | 4.13% | 7.63% | 39.1% | 4.19% |
| CC1(C)CC(n2cnc(-c3ccc(F)cc3)c2-c2ccnc(N)n2)CC(C)(C)N1 | 2.82% | -0.86% | -3.56% | 2.5% | 1.11% | 1.03% | -0.87% | -0.02% | 6.94% | 1.09% |
| O=C(Nc1n[nH]c2nnc(-c3cccnc3)cc12)C1CC1 | 2.59% | -1.93% | 1.15% | -0.12% | 0.35% | 2.26% | 1.71% | 1.03% | 3.69% | 1.26% |
| CCn1c(-c2nonc2N)nc2cncc(C(=O)NCCNC)c21 | 11.8% | 12.8% | 3.67% | 3.08% | 6% | -0.72% | 0.98% | 2.21% | 3.67% | 5.21% |
| COc1cc(N2CCN(C(C)C)CC2)ccc1Nc1nc(Nc2cccc3ncccc23)c2cc[nH]c2n1 | 2.29% | -1.39% | -2.2% | 0.28% | 0.54% | 0.73% | 6.87% | 0.42% | 3.07% | 34.7% |
| COc1c(C(N)=O)cc(-c2ccc(Cl)cc2)cc1-c1ccc(S(N)(=O)=O)cc1 | 11.2% | 3.27% | 3.88% | 1.48% | 2.82% | 1.14% | -3.65% | 3.23% | 2.89% | 5.37% |
| CS(=O)(=O)CCNCc1ccc(-c2ccc3ncnc(Nc4ccc(OCc5ccccc5)cc4)c3c2)o1 | 8.96% | 2.54% | 2.47% | 3.32% | 4.61% | 4.25% | 1.48% | 4.19% | 22% | 4.28% |
| CN(c1ccc(NC(=O)NCCN2CCOCC2)cc1)c1ccnc(Nc2ccc(CS(C)(=O)=O)cc2)n1 | 94.2% | 2.49% | 4.98% | 21.6% | 73.6% | 57.2% | 84.5% | 1.63% | 11% | 2.84% |
| CCCNc1cccc(-n2ncc3c(N/N=C/c4ccncc4)ncnc32)c1 | 23.7% | -0.57% | 9.89% | 1.36% | 5.45% | 7.17% | 13.4% | 23.1% | 68.3% | 1.2% |
| CNC(=O)c1ncccc1Nc1nc(Nc2cc3c(cc2OC)CCCN3C(=O)CN(C)C)nc2[nH]ccc12 | 3.44% | 1.27% | 4.76% | 3.12% | 1.68% | -0.63% | 0.67% | 2.48% | 4.71% | 86.9% |
| CNC(=O)c1cncc(/C=C/c2ccccc2C)c1 | 14.5% | 1.55% | 3.24% | 3.26% | 4.48% | 3.49% | 5.75% | 1.99% | 7.19% | 2.41% |
| NS(=O)(=O)c1ccc(N/N=C2\C(=O)Nc3ccc(C(=O)NCc4ccncc4)cc32)cc1 | 12.5% | 3.05% | 12.7% | 1.57% | 4.42% | 1.34% | 10.7% | 2.05% | 8.27% | 2.1% |

| SMILES | inhibition [1] | inhibition [2] | inhibition [3] | inhibition [4] | inhibition [5] | inhibition [6] | inhibition [7] | inhibition [8] | inhibition [9] | inhibition [10] |
| --- | --- | --- | --- | --- | --- | --- | --- | --- | --- | --- |
| CN1CCC(C(=O)Nc2n[nH]c3nc(-c4ccc(O)cc4)c(Br)cc23)CC1 | 12.5% and 9.42% | 4.08% and -0.48% | 5.39% and 3.49% | 2.44% and 0.42% | 4.98% and 0.1% | -0.43% and 0.93% | 0.37% and -0.64% | -0.45% and 3.18% | 7.96% and 12.4% | 11.7% and 9.83% |
| CC1=C(C(=O)Nc2ccc3[nH]ncc3c2)C(c2ccc(F)cc2)N=C(c2ccc(C(F)(F)F)nc2)N1 (stereo not given) | 5.44% | -0.02% | -2.78% | 1.78% | 1.33% | 1.39% | 3.28% | 3.06% | 2.27% | 1.67% |
| CCS(=O)(=O)c1ccc(OC)c(Nc2ncc(-c3cccc(F)c3)o2)c1 | 97% | 4.96% | 9.62% | 19.7% | 81.3% | 0.05% | 34.1% | 20.4% | 64.1% | 7.85% |
| COc1ccc(Nc2ncc(-c3ccccc3)o2)cc1OC | 95.9% | -0.42% | 1.76% | 46.1% | 90.3% | 45.7% | 84.8% | 2.31% | 21.2% | 1.44% |
| COc1cc(N2CCN(C(C)C)CC2)ccc1Nc1nc(Nc2cccc(F)c2C(=O)O)c2cc[nH]c2n1 | 8.76% | 3.82% | 3.22% | 2.33% | 3.08% | -0.92% | 0.71% | 1.92% | 2.86% | 66.4% |
| COC(=O)Nc1nc2cc(Oc3ccc(NC(=O)Nc4ccccc4)cc3)ccc2[nH]1 | 68% | 2.82% | 12% | 4.22% | 8.76% | 25.3% | 67.9% | 2.87% | 4.96% | 2.55% |
| COc1cc2c(cc1Nc1nc(Nc3cccc(F)c3C(N)=O)c3cc[nH]c3n1)N(C(=O)CN1CCN(C(C)C)CC1)CC2 | 1.51% | -0.69% | 0.07% | -0.28% | -0.5% | -3.41% | -2.31% | 2.47% | 0.75% | 27.6% |
| CS(=O)(=O)CCNCc1ccoc1-c1ccc2ncnc(Nc3ccc(OCc4ccccc4)cc3)c2c1 | 6.88% | 5.01% | 1.5% | 2.27% | 2.3% | 0.74% | 3.57% | 1.79% | 8.23% | 1.59% |
| NS(=O)(=O)c1cccc(N/C=C2\C(=O)Nc3ccccc32)c1 | 63.9% | 3.62% | 2.43% | 6.57% | 45.2% | -0.34% | 8.83% | 2.31% | 6.78% | 3.74% |
| CNC(=O)c1sc(-n2cnc3cc(OC)c(OC)cc32)cc1OCc1ccccc1C(F)(F)F | 6.11% | 2.29% | 6.55% | 1.67% | 1.95% | -0.58% | 0.44% | 3.6% | 11.9% | 2.32% |
| CN1CCC(n2cnc(-c3ccc(F)cc3)c2-c2ccnc(NCCO)n2)CC1 | 10.7% | 1.99% | 7.69% | 3.05% | 6.22% | -1.29% | -0.38% | 2% | 1.46% | 4.62% |
| COc1cccc(-n2ncc3c(N/N=C/c4ccc(C(=O)NCCN(C)C)cc4)ncnc32)c1 | 65.8% | 7.1% | 15% | 6.62% | 52.3% | 2.06% | 5.99% | 72.9% | 94.4% | 2.24% |
| N#Cc1cccc(Nc2ncc(-c3ccccc3)o2)c1 | 79.6% | 1.87% | 2.5% | 2.85% | 35.8% | 4.29% | 23.8% | 2.79% | 1.76% | 4.04% |
| COc1ccc2ncn(-c3cc(O[C@H](C)c4ccccc4C(F)(F)F)c(C(N)=O)s3)c2c1 | 14.7% | -1.17% | 2.71% | 1.09% | 3.92% | 0.71% | 2.83% | 0.65% | 2.2% | 0.48% |
| Nc1nonc1-c1nc2cnccc2n1C1CC1 | 14.9% and 15.5% | 3.53% and 1.67% | 3.46% and 2.18% | 1.4% and 2.21% | 6.91% and 8.64% | -1.94% and 0.52% | -1.23% and -2.01% | 3.06% and -3.03% | 3.02% and -1.62% | 2.93% and 1.07% |
